Ba/F3 V617F tox: lowers viability of Ba/F3 cells expressing EpoR and JAK2V617F; ATP luminescence; inhibition, % at 5.6 µM; 1.1% of 220,000 active;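 active means inhibition above the campaign mean plus 3 SD over all tested compounds, cut at about 24% in these data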;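 further: cytokine-independent growth of Ba/F3 cells driven by EpoR plus mutant JAK2; 0% = DMSO-treated cells and 100% = JAK inhibitor I control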
APP 5UTR inh: APP translation inhibition. SH-SY5Y APP 5'UTR-luciferase reporter, luminescence. inhibition, % at 2 µM. 0.82% of 190,000 active. AID 1285;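 active means inhibition above a set limit, derived from the sample mean plus 3 SD, cut at about 45% in these data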
BaF3 tox: reduces parental Ba/F3 cell viability, JAK2V617F counter-screen; CellTiter-Glo ATP luminescence; inhibition, % at 5.6 µM; 1.1% of 220,000 active; AID 1486;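 active means inhibition above a per-campaign cutoff, the mean inhibition of all tested compounds plus 3 SD, cut at about 27% in these data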;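 further: 0% = DMSO wells and 100% = JAK Inhibitor I control wells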
IEC-6 cytotox: counter-screen for KLF5 inhibitors: cytotoxicity in IEC-6 cells; IEC-6 cytotoxicity, luminescence viability; inhibition, % at 5 µM; 0.78% of 290,000 active; AID 1825; in the data active means inhibition above about 22%;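 further: 0% = plate median of test compound wells and 100% = cytotoxic reference compound wells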
KLF5 inhibitor: inhibitors of KLF5 expression; 0.23% of 290,000 active; DLD-1 KLF5 promoter-luciferase reporter, luminescence; inhibition, % at 5 µM;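 active means inhibition above a per-plate limit of that plate's mean compound inhibition plus 3 SD, cut at about 60% in these data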;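 further: 0% = DMSO wells and 100% = LY294002 at 200 µM; higher means less KLF5 promoter-driven luciferase light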
* hit, by the source's call. Rows were chosen to be rich in hits. Some 1.8% of all compounds tested hit in one or more screens of this group.

`COC(=O)C1=Cc2cc(OC)cc([N+](=O)[O-])c2OC1N1CCOCC1` (stereo unspecified) gave IEC-6 cytotox -2 and KLF5 inhibitor -50.
For CN1c2ccccc2C(C)(C)C12C=Nc1c(ccc3ccccc13)O2 (stereo unspecified) the results were Ba/F3 V617F tox 2, APP 5UTR inh -21, BaF3 tox 9, IEC-6 cytotox 1 and KLF5 inhibitor -22.
`COc1ccc(-c2cc(C)no2)cc1S(=O)(=O)N(C)c1ccc(C)c(C)c1` gave IEC-6 cytotox 3 and KLF5 inhibitor -21.
For COc1ccc(OCc2cc(C(=O)NC(C)Cc3cnccn3)no2)c(Cl)c1 (stereo unspecified) the results were IEC-6 cytotox -3 and KLF5 inhibitor -99.
`Cc1ccc(C(=O)Nc2cc3ccccc3oc2=O)cc1` gave Ba/F3 V617F tox -1, APP 5UTR inh 66*, BaF3 tox 4, IEC-6 cytotox -2 and KLF5 inhibitor -77.
Screening O=C(Nc1ccc(S(=O)(=O)N2CCOCC2)cc1)c1ccc(CN2CCc3ccccc3C2)cc1 returned Ba/F3 V617F tox 63*, APP 5UTR inh 0, BaF3 tox 51*, IEC-6 cytotox 16 and KLF5 inhibitor 5.
`CCOC(=O)c1ccc2c(c1)n(CC)c(C)[n+]2CC` gave Ba/F3 V617F tox 20, APP 5UTR inh 5, BaF3 tox 36*, IEC-6 cytotox 7 and KLF5 inhibitor -2.
Screening CN1/C(=C\C(=O)C[n+]2cccc(Br)c2)C(C)(C)c2ccccc21 returned Ba/F3 V617F tox 66*, APP 5UTR inh 0, BaF3 tox 67*, IEC-6 cytotox 0 and KLF5 inhibitor -11.
`O=C(Nc1nc2ccccc2s1)C1CCCO1` (stereo unspecified) gave Ba/F3 V617F tox -2, APP 5UTR inh -49, BaF3 tox 95*, IEC-6 cytotox -4 and KLF5 inhibitor -152.
For Nc1ccc(S(=O)(=O)NC2(C(F)(F)F)NC(=O)N(Cc3ccccc3)C2=O)cc1 (stereo unspecified) the results were IEC-6 cytotox 4 and KLF5 inhibitor -18.
COc1ccc(S(=O)(=O)Nc2cc(Sc3ncn[nH]3)c(O)c3ccccc23)cc1 was read as Ba/F3 V617F tox 90*, APP 5UTR inh 9, BaF3 tox 87*, IEC-6 cytotox 13 and KLF5 inhibitor 89*.
C/C(=N\NC(=O)c1nnn(-c2nonc2N)c1CN(C)c1ccccc1)c1ccc(O)cc1 was read as IEC-6 cytotox -9 and KLF5 inhibitor -24.
Cc1cc(C)nc(NC(=O)c2ccc(COc3ccccc3Cl)cc2)c1 was read as Ba/F3 V617F tox 62*, APP 5UTR inh 3, BaF3 tox 71*, IEC-6 cytotox 19 and KLF5 inhibitor 28.
CCc1ccc(-c2nnn(CCC(=O)OC)n2)cc1 was read as Ba/F3 V617F tox -2, APP 5UTR inh 48*, BaF3 tox 6, IEC-6 cytotox 0 and KLF5 inhibitor -6.
`CCCCOCCCNc1ncnc2c1[nH]c1ccccc12` gave Ba/F3 V617F tox 64*, APP 5UTR inh 5, BaF3 tox 61*, IEC-6 cytotox 14 and KLF5 inhibitor -28.
`COC(=O)C1=C(N)Oc2cc(N(C)C)ccc2C1c1ccccc1OC` (stereo unspecified) gave Ba/F3 V617F tox -4, APP 5UTR inh 66*, BaF3 tox 5, IEC-6 cytotox 3 and KLF5 inhibitor -6.
For O=C(Cn1cnc2ccccc21)Nc1ccc(SC(F)F)cc1 the results were Ba/F3 V617F tox 36*, APP 5UTR inh 15, BaF3 tox 50*, IEC-6 cytotox 10 and KLF5 inhibitor -55.
CCOC(=O)c1ccc(Oc2cc(C)nc(Cl)n2)cc1 was read as Ba/F3 V617F tox -2, BaF3 tox 0, IEC-6 cytotox 0 and KLF5 inhibitor 3.
`CCN1/C(=C/c2ccc3ccccc3[n+]2CCCS(=O)(=O)[O-])C=Cc2cc(C)ccc21` gave IEC-6 cytotox 6 and KLF5 inhibitor -9.
For Cc1ccc(NC(=S)NC(NC(=O)c2ccco2)C(Cl)(Cl)Cl)cc1 (stereo unspecified) the results were Ba/F3 V617F tox 2, APP 5UTR inh 12, BaF3 tox 3, IEC-6 cytotox -1 and KLF5 inhibitor -20.
`O=c1[nH]c(=O)n(-c2ccccc2)c2c1C(C(F)(F)F)(C(F)(F)F)N=C(C1CCCCC1)N2` gave Ba/F3 V617F tox 4, APP 5UTR inh 3, BaF3 tox 40*, IEC-6 cytotox 4 and KLF5 inhibitor -14.
`CCCCCCCCCCn1c2c(c(=N)c3c1CCC3)CCC2` gave Ba/F3 V617F tox 99*, APP 5UTR inh 23, BaF3 tox 96*, IEC-6 cytotox 56* and KLF5 inhibitor 61.
`CN(C)c1nc2c(c(=O)[nH]c(=O)n2C)n1CCCc1ccccc1` gave IEC-6 cytotox 5 and KLF5 inhibitor -27.
`CN(C)c1ccc2c(c1)OC(N)=C(C#N)C2c1cccc(F)c1` (stereo unspecified) gave Ba/F3 V617F tox -3, APP 5UTR inh 95*, BaF3 tox 2, IEC-6 cytotox 2 and KLF5 inhibitor -25.
For COc1ccc(NC(=O)c2ccc3c(=O)n(-c4ccc(OC)cc4OC)c(=S)[nH]c3c2)cc1 the results were Ba/F3 V617F tox -2, APP 5UTR inh -2, BaF3 tox 2, IEC-6 cytotox -1 and KLF5 inhibitor -24.
`CCC1Oc2ccc(C)cc2N(CC(=O)NCc2ccco2)C1=O` (stereo unspecified) gave Ba/F3 V617F tox 1, APP 5UTR inh 4, BaF3 tox 90*, IEC-6 cytotox -1 and KLF5 inhibitor -26.
O=c1c2cn[nH]c2nc(SCc2c(F)cccc2F)n1-c1ccc(Cl)cc1 was read as Ba/F3 V617F tox 4, APP 5UTR inh 6, BaF3 tox 2, IEC-6 cytotox 2 and KLF5 inhibitor 2.
Screening CN1C2C=C3C(C#N)=C(N)C(C#N)(C#N)[C@H](c4c(F)cccc4F)[C@H]3C1CC2 (stereo partly specified) returned Ba/F3 V617F tox 3, APP 5UTR inh 47*, BaF3 tox 4, IEC-6 cytotox 3 and KLF5 inhibitor -9.
Screening CN(C)c1cc[n+](CC(=O)c2ccc(OC(F)F)cc2)cc1 returned Ba/F3 V617F tox 40*, BaF3 tox 47*, IEC-6 cytotox -3 and KLF5 inhibitor -16.
`O=[N+]([O-])c1ccc(S(=O)(=O)NCCc2ccncc2)cc1` gave Ba/F3 V617F tox 3, APP 5UTR inh 6, BaF3 tox 8, IEC-6 cytotox -1 and KLF5 inhibitor -17.
COc1cc(C(=O)N/N=C(\C)c2ccc3c(c2)OCO3)cc(OC)c1OC was read as Ba/F3 V617F tox 73*, APP 5UTR inh 91*, BaF3 tox 72*, IEC-6 cytotox 89* and KLF5 inhibitor 31.

Source: PubChem BioAssay (several laboratories)
